Measurements as given in PMC7862700, “An all-to-all approach to the identification of sequence-specific readers for epigenetic DNA modifications on cytosine”.

What was measured:
Test in all cases: DAPPL (digital affinity profiling via proximity ligation, sequencing); 10 mM Tris-HCl pH 7.5, 50 mM NaCl, 1 mM DTT, 4% glycerol, room temperature, 30 min; GST-TFs on glutathione beads, 16-mer random dsDNA library, 0.1% formaldehyde crosslink after washing; high values mean tight binding
Conditions in all cases: protein: recombinant; tags: N-terminal GST; dsDNA, one strand shown
FLI1 = target: T1, FLI1 (Homo sapiens, UniProt Q01543 1-452)
T1 sequence: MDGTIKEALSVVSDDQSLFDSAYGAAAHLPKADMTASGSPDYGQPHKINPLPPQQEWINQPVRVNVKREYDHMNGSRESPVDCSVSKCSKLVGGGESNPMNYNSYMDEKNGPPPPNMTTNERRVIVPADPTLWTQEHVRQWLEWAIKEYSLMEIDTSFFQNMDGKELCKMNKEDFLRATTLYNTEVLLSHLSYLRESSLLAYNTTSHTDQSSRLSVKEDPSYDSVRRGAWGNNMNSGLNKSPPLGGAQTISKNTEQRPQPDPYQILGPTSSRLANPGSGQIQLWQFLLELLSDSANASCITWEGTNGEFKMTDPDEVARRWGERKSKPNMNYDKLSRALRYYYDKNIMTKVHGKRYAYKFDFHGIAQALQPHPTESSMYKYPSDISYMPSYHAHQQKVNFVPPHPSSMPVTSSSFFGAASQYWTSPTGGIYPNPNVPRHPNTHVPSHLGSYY
How it was run: (§1)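 Human transcription factors carrying a GST fusion were produced in yeast, bound to glutathione beads, tagged with DNA barcodes and pooled together with a tag-only sample. Each pool was held with 200 nmole of a random double-stranded 16-mer DNA library in Tris/NaCl/DTT/glycerol buffer for 30 min at room temperature, then washed, crosslinked in 0.1% formaldehyde, proximity-ligated with BsaI/T4 ligase (1 h, 37 °C), PCR-amplified and sequenced on an Illumina NextSeq500. Binding signal is the read frequency of each hexamer for a given factor divided by its frequency in the tag-only sample.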

ELK1 = target: T2, ELK1 (Homo sapiens, UniProt P19419 1-428)
T2 sequence: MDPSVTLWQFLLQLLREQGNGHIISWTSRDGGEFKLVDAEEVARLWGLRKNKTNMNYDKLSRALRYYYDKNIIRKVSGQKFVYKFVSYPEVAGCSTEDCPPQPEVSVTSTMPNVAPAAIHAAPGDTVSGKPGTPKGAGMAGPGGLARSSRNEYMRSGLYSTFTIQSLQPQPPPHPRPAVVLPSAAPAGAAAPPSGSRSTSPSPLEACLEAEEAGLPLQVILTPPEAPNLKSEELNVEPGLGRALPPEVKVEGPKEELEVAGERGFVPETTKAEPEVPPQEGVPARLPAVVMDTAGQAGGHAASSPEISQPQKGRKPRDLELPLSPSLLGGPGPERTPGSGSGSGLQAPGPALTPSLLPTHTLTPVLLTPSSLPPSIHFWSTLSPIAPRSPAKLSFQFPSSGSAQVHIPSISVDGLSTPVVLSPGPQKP
How it was run: as §1

GABPA = target: T3, GABPA (Homo sapiens, UniProt Q06546 1-454)
T3 sequence: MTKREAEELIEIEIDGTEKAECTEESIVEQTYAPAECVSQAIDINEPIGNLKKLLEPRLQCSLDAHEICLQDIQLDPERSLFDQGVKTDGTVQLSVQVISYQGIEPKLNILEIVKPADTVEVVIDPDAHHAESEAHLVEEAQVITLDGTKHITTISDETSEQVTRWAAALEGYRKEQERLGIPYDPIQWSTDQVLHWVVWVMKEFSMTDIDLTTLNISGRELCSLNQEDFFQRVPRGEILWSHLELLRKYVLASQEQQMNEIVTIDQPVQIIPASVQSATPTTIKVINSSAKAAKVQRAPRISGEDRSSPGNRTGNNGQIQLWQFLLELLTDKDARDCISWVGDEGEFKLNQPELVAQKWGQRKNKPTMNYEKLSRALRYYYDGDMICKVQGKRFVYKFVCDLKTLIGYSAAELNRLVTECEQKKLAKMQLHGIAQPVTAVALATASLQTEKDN
How it was run: as §1

ERG = target: T4, ERG (Homo sapiens, UniProt P11308 1-479)
T4 sequence: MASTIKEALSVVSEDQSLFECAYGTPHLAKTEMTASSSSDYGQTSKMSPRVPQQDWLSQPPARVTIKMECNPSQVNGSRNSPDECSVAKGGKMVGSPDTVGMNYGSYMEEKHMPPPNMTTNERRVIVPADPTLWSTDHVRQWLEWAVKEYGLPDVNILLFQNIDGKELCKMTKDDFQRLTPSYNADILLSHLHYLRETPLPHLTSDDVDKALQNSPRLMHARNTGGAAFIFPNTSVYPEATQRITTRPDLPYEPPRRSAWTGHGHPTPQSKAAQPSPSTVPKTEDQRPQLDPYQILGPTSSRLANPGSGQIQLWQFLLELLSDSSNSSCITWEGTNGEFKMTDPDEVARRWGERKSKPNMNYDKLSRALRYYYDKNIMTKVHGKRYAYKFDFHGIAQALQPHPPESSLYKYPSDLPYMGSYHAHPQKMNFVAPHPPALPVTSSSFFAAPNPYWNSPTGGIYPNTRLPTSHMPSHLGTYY
How it was run: as §1

ELF1 = ELF1 (Homo sapiens, UniProt P32519 1-619)
ELF1, sequence (P32519 whole entry): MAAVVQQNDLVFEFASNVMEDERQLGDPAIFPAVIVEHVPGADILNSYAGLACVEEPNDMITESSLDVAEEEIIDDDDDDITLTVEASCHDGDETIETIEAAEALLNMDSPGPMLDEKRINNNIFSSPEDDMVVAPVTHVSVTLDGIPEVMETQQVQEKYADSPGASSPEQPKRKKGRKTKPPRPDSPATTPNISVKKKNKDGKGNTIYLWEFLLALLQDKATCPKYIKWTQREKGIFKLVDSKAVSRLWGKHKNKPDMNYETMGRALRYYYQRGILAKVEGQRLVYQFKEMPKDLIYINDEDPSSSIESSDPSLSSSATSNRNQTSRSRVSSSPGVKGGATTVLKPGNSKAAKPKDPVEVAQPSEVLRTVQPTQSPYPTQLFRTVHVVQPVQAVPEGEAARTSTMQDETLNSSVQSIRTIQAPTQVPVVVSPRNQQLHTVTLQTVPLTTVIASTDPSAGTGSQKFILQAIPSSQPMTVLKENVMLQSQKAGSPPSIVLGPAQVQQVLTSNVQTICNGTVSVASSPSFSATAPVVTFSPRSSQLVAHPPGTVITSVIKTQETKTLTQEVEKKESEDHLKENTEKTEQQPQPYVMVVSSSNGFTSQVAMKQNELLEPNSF
How it was run: as §1

EHF = target: T5, EHF (Homo sapiens, UniProt Q9NZC4 1-300)
T5 sequence: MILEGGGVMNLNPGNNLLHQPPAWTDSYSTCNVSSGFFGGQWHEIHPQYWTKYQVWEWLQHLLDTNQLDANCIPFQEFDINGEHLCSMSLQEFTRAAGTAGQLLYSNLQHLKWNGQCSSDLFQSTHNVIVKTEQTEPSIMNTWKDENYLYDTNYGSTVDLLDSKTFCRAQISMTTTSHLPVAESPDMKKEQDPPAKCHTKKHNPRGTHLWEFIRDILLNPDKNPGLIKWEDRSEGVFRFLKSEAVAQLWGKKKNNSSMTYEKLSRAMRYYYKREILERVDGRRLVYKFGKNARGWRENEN
How it was run: as §1

SPI1 = SPI1 (Homo sapiens, UniProt P17947 1-270)
How it was run: as §1

SPIB = SPIB (Homo sapiens, UniProt Q01892 1-262)
SPIB, sequence (Q01892 whole entry): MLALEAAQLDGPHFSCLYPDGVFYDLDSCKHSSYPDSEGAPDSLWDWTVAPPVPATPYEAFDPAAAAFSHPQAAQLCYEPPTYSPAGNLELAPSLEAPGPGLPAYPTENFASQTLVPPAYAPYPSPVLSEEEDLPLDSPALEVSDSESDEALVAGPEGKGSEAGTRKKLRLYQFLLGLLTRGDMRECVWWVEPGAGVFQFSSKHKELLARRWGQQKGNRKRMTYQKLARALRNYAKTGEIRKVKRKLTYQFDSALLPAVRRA
How it was run: as §1

ELK3 = target: T6, ELK3 (Homo sapiens, UniProt P41970 1-407)
T6 sequence: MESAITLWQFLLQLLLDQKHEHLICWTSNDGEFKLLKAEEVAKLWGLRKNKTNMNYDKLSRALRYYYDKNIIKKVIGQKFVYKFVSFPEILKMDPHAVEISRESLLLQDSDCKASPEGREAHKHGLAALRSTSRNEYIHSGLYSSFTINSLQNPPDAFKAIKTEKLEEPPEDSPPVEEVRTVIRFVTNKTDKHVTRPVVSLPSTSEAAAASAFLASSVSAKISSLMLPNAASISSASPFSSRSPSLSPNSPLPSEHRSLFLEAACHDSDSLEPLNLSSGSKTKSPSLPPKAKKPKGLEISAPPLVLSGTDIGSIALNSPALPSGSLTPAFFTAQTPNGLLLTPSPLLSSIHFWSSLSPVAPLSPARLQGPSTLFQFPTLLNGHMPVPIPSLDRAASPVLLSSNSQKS
How it was run: as §1

In the case of AACTTT, the binding signal (FLI1) is reported as 1.38 fold enrichment (6-mer frequency, TF over GST control), the binding signal (ELK1) is reported as 1.27 fold enrichment (6-mer frequency, TF over GST control) and the binding signal (GABPA) is reported as 1.17 fold enrichment (6-mer frequency, TF over GST control). The binding signal (ERG) was 1.16 fold enrichment (6-mer frequency, TF over GST control), the binding signal (ELF1) was 1.23 fold enrichment (6-mer frequency, TF over GST control) and the binding signal (EHF) was 1.18 fold enrichment (6-mer frequency, TF over GST control). For the same sequence, the binding signal (SPI1) was 1.23 fold enrichment (6-mer frequency, TF over GST control), the binding signal (SPIB) was 1.32 fold enrichment (6-mer frequency, TF over GST control) and the binding signal (ELK3) was 1.2 fold enrichment (6-mer frequency, TF over GST control).
TACGTA was tested, and the binding signal (FLI1) was 1.41 fold enrichment (6-mer frequency, TF over GST control), the binding signal (ELK1) was 1.36 fold enrichment (6-mer frequency, TF over GST control) and the binding signal (GABPA) was 1.31 fold enrichment (6-mer frequency, TF over GST control). The binding signal (ERG) was 1.2 fold enrichment (6-mer frequency, TF over GST control), the binding signal (ELF1) was 1.32 fold enrichment (6-mer frequency, TF over GST control) and the binding signal (EHF) was 1.41 fold enrichment (6-mer frequency, TF over GST control). The binding signal (SPI1) was 1.35 fold enrichment (6-mer frequency, TF over GST control), the binding signal (SPIB) was 1.15 fold enrichment (6-mer frequency, TF over GST control) and the binding signal (ELK3) was 1.37 fold enrichment (6-mer frequency, TF over GST control).
With TAAACG the binding signal (FLI1) was 1.17 fold enrichment (6-mer frequency, TF over GST control), the binding signal (ELK1) was 1.09 fold enrichment (6-mer frequency, TF over GST control) and the binding signal (GABPA) was 1.15 fold enrichment (6-mer frequency, TF over GST control). For the same sequence, the binding signal (ERG) was 1.09 fold enrichment (6-mer frequency, TF over GST control), the binding signal (ELF1) was 1.11 fold enrichment (6-mer frequency, TF over GST control) and the binding signal (EHF) was 1.17 fold enrichment (6-mer frequency, TF over GST control). The binding signal (SPI1) was 1.13 fold enrichment (6-mer frequency, TF over GST control), the binding signal (SPIB) was 1.19 fold enrichment (6-mer frequency, TF over GST control) and the binding signal (ELK3) was 1.13 fold enrichment (6-mer frequency, TF over GST control).
For TCCTAG, the binding signal (FLI1) was 1.23 fold enrichment (6-mer frequency, TF over GST control), the binding signal (ELK1) was 1.11 fold enrichment (6-mer frequency, TF over GST control) and the binding signal (GABPA) was 1.24 fold enrichment (6-mer frequency, TF over GST control). For the same sequence, the binding signal (ERG) was 1.17 fold enrichment (6-mer frequency, TF over GST control), the binding signal (ELF1) was 1.31 fold enrichment (6-mer frequency, TF over GST control) and the binding signal (EHF) was 1.22 fold enrichment (6-mer frequency, TF over GST control). For the same sequence, the binding signal (SPI1) was 1.12 fold enrichment (6-mer frequency, TF over GST control), the binding signal (SPIB) was 1.41 fold enrichment (6-mer frequency, TF over GST control) and the binding signal (ELK3) was 1.2 fold enrichment (6-mer frequency, TF over GST control).
AACCCT was tested, and the binding signal (FLI1) was 1.31 fold enrichment (6-mer frequency, TF over GST control), the binding signal (ELK1) was 1.4 fold enrichment (6-mer frequency, TF over GST control) and the binding signal (GABPA) was 1.29 fold enrichment (6-mer frequency, TF over GST control). For the same sequence, the binding signal (ERG) was 1.23 fold enrichment (6-mer frequency, TF over GST control), the binding signal (ELF1) was 1.35 fold enrichment (6-mer frequency, TF over GST control) and the binding signal (EHF) was 1.18 fold enrichment (6-mer frequency, TF over GST control). The binding signal (SPI1) was 1.32 fold enrichment (6-mer frequency, TF over GST control), the binding signal (SPIB) was 1.29 fold enrichment (6-mer frequency, TF over GST control) and the binding signal (ELK3) was 1.5 fold enrichment (6-mer frequency, TF over GST control).
For AACAAA, the binding signal (FLI1) was 1.18 fold enrichment (6-mer frequency, TF over GST control), the binding signal (ELK1) was 1.16 fold enrichment (6-mer frequency, TF over GST control) and the binding signal (GABPA) was 1.1 fold enrichment (6-mer frequency, TF over GST control). For the same sequence, the binding signal (ERG) was 1.18 fold enrichment (6-mer frequency, TF over GST control), the binding signal (ELF1) was 1.14 fold enrichment (6-mer frequency, TF over GST control) and the binding signal (EHF) was 1.17 fold enrichment (6-mer frequency, TF over GST control). The binding signal (SPI1) was 1.16 fold enrichment (6-mer frequency, TF over GST control), the binding signal (SPIB) was 1.15 fold enrichment (6-mer frequency, TF over GST control) and the binding signal (ELK3) was 1.27 fold enrichment (6-mer frequency, TF over GST control).
For GCTCCT, the binding signal (FLI1) was 1.54 fold enrichment (6-mer frequency, TF over GST control), the binding signal (ELK1) was 1.39 fold enrichment (6-mer frequency, TF over GST control) and the binding signal (GABPA) was 1.52 fold enrichment (6-mer frequency, TF over GST control). The binding signal (ERG) was 1.32 fold enrichment (6-mer frequency, TF over GST control), the binding signal (ELF1) was 1.45 fold enrichment (6-mer frequency, TF over GST control) and the binding signal (EHF) was 1.41 fold enrichment (6-mer frequency, TF over GST control). The binding signal (SPI1) was 1.4 fold enrichment (6-mer frequency, TF over GST control), the binding signal (SPIB) was 1.46 fold enrichment (6-mer frequency, TF over GST control) and the binding signal (ELK3) was 1.33 fold enrichment (6-mer frequency, TF over GST control).
In the case of CCCATA, the binding signal (FLI1) is reported as 1.23 fold enrichment (6-mer frequency, TF over GST control), the binding signal (ELK1) is reported as 1.26 fold enrichment (6-mer frequency, TF over GST control) and the binding signal (GABPA) is reported as 1.33 fold enrichment (6-mer frequency, TF over GST control). The binding signal (ERG) was 1.24 fold enrichment (6-mer frequency, TF over GST control), the binding signal (ELF1) was 1.21 fold enrichment (6-mer frequency, TF over GST control) and the binding signal (EHF) was 1.13 fold enrichment (6-mer frequency, TF over GST control). The binding signal (SPI1) was 1.18 fold enrichment (6-mer frequency, TF over GST control), the binding signal (SPIB) was 1.34 fold enrichment (6-mer frequency, TF over GST control) and the binding signal (ELK3) was 1.21 fold enrichment (6-mer frequency, TF over GST control).
